# Source: PubChem (several laboratories)
# ADAM17 inh: ADAM17 inhibitors, primary screen, biochemical, QFRET; Disintegrin and metalloproteinase domain-containing protein 17 (Homo sapiens), P78536; recombinant ADAM17, EDANS/DABCYL FRET peptide cleavage; inhibition, % at 6.95 µM; 0.83% of 370,000 active; AID 720648, 2013;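 active = inhibition above the mean of compounds lying between control limits plus 3 SD, set per campaign, cut at about 8.5% in these data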;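 also: 0% = DMSO-only wells as the low control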
# PLCg1 inh: PLC-gamma1 enzyme inhibitors, primary screen, biochemical, fluorescence, purified enzyme; 1-phosphatidylinositol 4,5-bisphosphate phosphodiesterase gamma-1 (Homo sapiens), P19174; fluorogenic substrate; inhibition, % at 12.2 µM; 0.84% of 370,000 active; AID 720700, 2013; in the data active = inhibition above about 9.5%
# Rce1 inh: yeast Rce1p protease inhibitors, primary screen, biochemical, fluorescence, cell-free homogeneous. CAAX prenyl protease 2 (Saccharomyces cerevisiae (strain ATCC 204508 / S288c)), Q03530. yeast membranes, quenched prenylated peptide cleavage fluorescence. calls only. 0.27% of 290,000 active;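 active = fall in fluorescence gain of 50% or more versus controls, with final raw signal at or below 3038400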;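 also: plate controls were neutral control wells for no effect and wells lacking membranes for full effect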
# Target sequence (Q03530 whole entry, looked up): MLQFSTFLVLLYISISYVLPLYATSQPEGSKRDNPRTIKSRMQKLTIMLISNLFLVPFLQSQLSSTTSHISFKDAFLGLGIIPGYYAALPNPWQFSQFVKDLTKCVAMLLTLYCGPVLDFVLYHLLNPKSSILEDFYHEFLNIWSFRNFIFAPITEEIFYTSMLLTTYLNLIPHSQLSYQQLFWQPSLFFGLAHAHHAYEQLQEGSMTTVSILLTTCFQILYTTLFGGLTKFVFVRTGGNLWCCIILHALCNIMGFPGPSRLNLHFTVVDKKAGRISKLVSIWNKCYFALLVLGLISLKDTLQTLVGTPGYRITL
# ADAM10 inh: human ADAM10 inhibitors, primary screen, biochemical, QFRET, HTS; Disintegrin and metalloproteinase domain-containing protein 10 (Homo sapiens), O14672; recombinant ADAM10, EDANS/DABCYL FRET peptide cleavage, 3 h; inhibition, % at 7 µM; 0.62% of 370,000 active;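 active = inhibition above a per-campaign cutoff equal to the mean of compounds falling between control-based bounds plus 3 SD, cut at about 20% in these data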;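 also: 0% = DMSO wells while the 100% control is not disclosed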
# PLC-beta3 inh: human PLC-beta3 inhibitors, primary screen, biochemical, fluorescence; 1-phosphatidylinositol 4,5-bisphosphate phosphodiesterase beta-3 (Homo sapiens), Q01970; Purified PLC-beta3, fluorogenic substrate; inhibition, % at 12.2 µM; 0.18% of 370,000 active; in the data active = inhibition above about 11%;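 also: 0% = median of compound wells on plate and 100% = full blocker control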
# ADAM10 counter: ADAM10 inhibitors, counter-screen for ADAM17 exosite inhibitor project, biochemical, FRET, human ADAM10; 47% of 2,900 active; shares compounds with ADAM17 inh; recombinant ADAM10, EDANS/DABCYL FRET peptide cleavage, 3 h; inhibition, % at 6.95 µM;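 active = mean inhibition over the triplicate runs exceeds the activity threshold set in the earlier primary screen, cut at about 20% in these data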;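 also: 0% = DMSO wells and 100% = marimastat wells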
# ADAM17 confirm: ADAM17 inhibitors, hit retest, confirmation, biochemical, QFRET peptide cleavage; shares compounds with ADAM17 inh; recombinant ADAM17, EDANS/DABCYL QFRET peptide cleavage; inhibition, % at 6.95 µM; 65% of 2,900 active;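 active = mean inhibition across replicates above the hit cutoff set in the primary screen, cut at about 8.5% in these data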;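 also: 0% = DMSO wells and 100% = marimastat wells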
# * hit, by the source's call; i = inactive; . = not tested or not shown. Only some compounds are listed: those with a hit (about 2.1% of all), similar ones and a draw of the others.
SMILES,ADAM17 inh,PLCg1 inh,Rce1 inh,ADAM10 inh,PLC-beta3 inh,ADAM10 counter,ADAM17 confirm
CCC(=O)c1ccc(OCc2ccccc2)c(OC)c1,-4,1,i,-11,1,.,.
Cc1c(C(=O)NCc2ccc(F)cc2)sc(=O)n1Cc1ccc(C(=O)c2ccccc2)cc1,-1,3,.,2,5,.,.
CC(C)[C@H](NC(=O)c1ccco1)C(=O)N1CCC[C@H]1C(=O)NCc1ccccc1,-3,0,.,2,1,.,.
COc1ccc(NC(=O)c2cc3ccccc3cc2OC)cc1,-1,-67,i,0,-86,.,.
CN[C@@H](C)C(=O)NC[C@H]1O[C@@H](n2cnc3c(N)ncnc32)[C@H](O)[C@@H]1O,-6,3,.,-7,1,.,.
O=C(Cc1ccc(S(=O)(=O)N2CCCCC2)s1)Nc1ccc(F)c(F)c1,10.0*,8,i,20,6,36*,13*
COc1ccc(S[C@]2(C(=O)N3CCCC3)CC(=O)N(C(=O)Nc3ccc(C)c(Cl)c3)[C@@H]2c2ccc(OC)cc2)cc1,0,0,.,-5,1,.,.
Cc1nc(C(F)(F)F)ccc1C(=O)N1CCC1(C)C(=O)NS(C)(=O)=O (configuration not stated),-3,2,.,-2,3,.,.
COC(=O)N1C[C@H](OCc2ccccc2)[C@H]2C[C@@H]1c1ccccc1O2,5,4,.,-12,0,.,.
CCN(CC)C(=O)C1CC(=O)N(c2ccc(F)c(Cl)c2)C1 (configuration not stated),9.5*,8,i,7,7,-5,-1
C[C@H]1CCCCO[C@@H](CN(C)S(=O)(=O)c2ccc(F)cc2)[C@@H](C)CN([C@@H](C)CO)C(=O)c2cc(NC(=O)Nc3ccc4c(c3)OCO4)ccc2O1,-1,0,.,4,2,.,.
COc1ccc(CC(=O)N2CCC(Nc3nc4ccccc4n3Cc3ccc(F)cc3)CC2)cc1,11*,8,i,13,9,21*,12*
Oc1ccc(C[C@H]2CNC(=S)N2CC2CCCN2C[C@H](Cc2ccc(O)cc2)N2C[C@H](Cc3ccc(O)cc3)N(CC3CCCCCC3)C2=S)cc1 (some centres not stated),9.2*,3,.,23*,1,31*,18*
Cc1ccc2c(c1)[C@H]1[C@H](CO2)[C@H](c2ccccc2)[C@]2(C)C(=O)N(CC3CCCO3)CC(=O)N12 (some centres not stated),-1,2,.,4,0,.,.
Cc1ccc(-c2nn3c(C)nnc3s2)cc1NC(=O)c1cccs1,12*,1,i,8,0,6,7
COC(=O)[C@H](C)N(CCc1cn(Cc2ccccc2)nn1)S(=O)(=O)c1ccccc1Br,-3,3,.,-13,2,.,.
Nc1nc(N)c(Br)c(Nc2ccc(Cl)c(Cl)c2)n1,10*,1,.,10,-7,7,6
COC(=O)/C=c1\sc2ncnn2c1=O,-8,0,i,-2,1,.,.
CCOCCn1c(COc2ccccc2)nc2ccccc21,9.4*,3,i,3,4,-9,-3
CCCn1nc([N+](=O)[O-])c(C(C#N)c2nc3ccccc3s2)c(Cl)c1=O (configuration not stated),8.6*,3,i,20,-2,24*,18*
COC(=O)C[C@H]1CC[C@@H](NC(=O)Nc2c(C)noc2C)[C@@H](CO)O1,-1,0,.,1,4,.,.
CCSc1nc(-c2ccco2)ccc1C#N,14*,-27,i,-17,-40,-392,-76
CCOC(=O)N1CCN(C(=O)C[C@H]2C[C@@]3(C(=O)OC)C(=C[C@H](C(C)(C)C)O[C@@H]3C)N(Cc3ccco3)C2=O)CC1,0,2,.,8,1,.,.
COC(=O)[C@]12C=CCN1[C@@H](c1ccc(OC)c(OC)c1)c1c(c3ccccc3n1S(=O)(=O)c1ccc(C)cc1)C2,3,-23,.,-2,-30,.,.
Cc1ccc(C(C)C)cc1-n1nnc(-c2cccc(Cc3ccc4ccccc4c3)c2)c1C(C)O (configuration not stated),18*,6,.,16,6,31*,18*
SMILES,ADAM17 inh,PLCg1 inh,Rce1 inh,ADAM10 inh,PLC-beta3 inh,ADAM10 counter,ADAM17 confirm
CCCNC(=O)C1(C)CCCN(C(=O)c2cc3ccccc3s2)C1 (configuration not stated),-6,-3,.,-15,-1,.,.
COC(=O)[C@H](CC(C)C)N(CCc1cn(Cc2ccccc2)nn1)S(=O)(=O)c1ccccc1Br,8.7*,2,.,14,2,17,12*
CC1CN(C(=O)COc2ncnc3ccccc23)CC(C)O1 (configuration not stated),9.7*,4,i,-4,7,-6,1
COc1ccc([N+](=O)[O-])cc1N1C(=O)c2cccnc2C1=O,2,4,i,6,-2,.,.
COC(=O)[C@H](CC(C)C)N(CCCc1cn(Cc2ccccc2)nn1)S(=O)(=O)c1ccccc1Br,13*,5,.,19,9,36*,15*
Clc1ccc2[nH]cc(-c3nnnn3-c3ccccc3)c2c1,8.9*,-2,i,16,2,29*,16*
CC(C)(C)S(=O)N1Cc2cc(C(=O)NCC(F)(F)F)nc(-c3cccc(-c4cccc(F)c4)c3)c2[C@H]1CCO (some centres not stated),10*,3,.,17,0,20*,11*
CCOC(=O)C1CCCN(S(=O)(=O)c2ccc(S(=O)(=O)N3CCCC3)cc2)C1 (configuration not stated),-2,4,i,0,4,.,.
CCOC(=O)C1=C(C(=O)OCC)C2N(Cc3ccc(C#N)cc3)c3ccccc3[C@@]23C[C@@H](C(=O)OC)N(S(=O)(=O)c2cccs2)C3=N1 (some centres not stated),3,-3,.,11,0,.,.
O=C(Nc1cccc(F)c1)N(Cc1ccc(Cl)cc1)CC(O)C(F)(F)F (configuration not stated),9.9*,6,i,9,4,36*,20*
COc1ccc(NC(=O)c2ccc(S(=O)(=O)N3CCCCC3)cc2)cc1OC,9.0*,8,.,18,-5,10,10*
Cc1ccc(S(=O)(=O)N(C)CC(=O)O/N=C(\N)c2cccc(Br)c2)cc1,12*,2,i,8,-6,11,9.7*
